Compounds with a hit are over-represented: about 2.2% of the library has one in this group of screens.
IEC-6 tox: kills IEC-6 intestinal cells in KLF5 counter-screen. IEC-6 cytotoxicity, luminescence viability. inhibition, % at 5 µM. actives 0.78% (n = 290,000). AID 1825;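 also: 0% = plate median of test compound wells and 100% = cytotoxic reference compound wells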
KLF5 inhibitor: inhibitors of KLF5 expression | DLD-1 KLF5 promoter-luciferase reporter, luminescence | inhibition, % at 5 µM | actives 0.23% (n = 290,000) | AID 1700;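 active = inhibition above a per-plate limit of that plate's mean compound inhibition plus 3 SD, cut at about 60% in these data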;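 also: 0% = DMSO wells and 100% = LY294002 at 200 µM; higher means less KLF5 promoter-driven luciferase light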
BaF3 tox: reduces parental Ba/F3 cell viability, JAK2V617F counter-screen. CellTiter-Glo ATP luminescence. inhibition, % at 5.6 µM. actives 1.1% (n = 220,000);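 active = inhibition above a per-campaign cutoff, the mean inhibition of all tested compounds plus 3 SD, cut at about 27% in these data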;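 also: 0% = DMSO wells and 100% = JAK Inhibitor I control wells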
aSyn 5UTR inh: 5' untranslated region of α-synuclein, MLPCN primary screen | actives 0.82% (n = 300,000) | alpha-synuclein 5'UTR reporter, inhibitor activity | inhibition, % (tested at 7.5 µM); in the data active = inhibition above about 60%; inconclusive = no clear call, values can overlap the other calls;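 also: H4 neuroglioblastoma cells stably carrying SNCA 5'UTR luciferase fusion; 0% = DMSO wells and 100% = positive control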
Ba/F3 V617F tox: lowers viability of Ba/F3 cells expressing EpoR and JAK2V617F | ATP luminescence | AID 1446 | inhibition, % at 5.6 µM | actives 1.1% (n = 220,000);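 active = inhibition above the campaign mean plus 3 SD over all tested compounds, cut at about 24% in these data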;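 also: cytokine-independent growth of Ba/F3 cells driven by EpoR plus mutant JAK2; 0% = DMSO-treated cells and 100% = JAK inhibitor I control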
APP transl inh: APP translation inhibition. SH-SY5Y APP 5'UTR-luciferase reporter, luminescence. inhibition, % at 2 µM. actives 0.82% (n = 190,000). AID 1285;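 active = inhibition above a set limit, derived from the sample mean plus 3 SD, cut at about 45% in these data; inconclusive = one replicate passes the limit while the other fails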
IEC-6 tox confirm: IEC-6 cytotoxicity, confirmation assay; shares compounds with IEC-6 tox; IEC-6 rat intestinal epithelial viability, luminescence; inhibition, % at 5 µM; actives 63% (n = 1,900); AID 1907;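 also: 0% = vehicle and 100% = reference cytotoxic drug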
Active calls of the source: *; ? = inconclusive; nt = no result shown. Rule as the data show it, unless noted: active = inhibition above about 22%; inactive = the rest.

SMILES	IEC-6 tox	KLF5 inhibitor	BaF3 tox	aSyn 5UTR inh	Ba/F3 V617F tox	APP transl inh	IEC-6 tox confirm
CCC(C)c1ccc(NC(=O)Nc2cnccn2)cc1 (configuration not stated)	78.8*	27.2	nt	-188.1	nt	nt	55.2*
Nc1ccn([C@@H]2O[C@H](CO)[C@@H](O)[C@@H]2O)c(=O)n1	89.7*	16.1	79.5*	81.1*	73.7*	82.6*	76.2*
COc1ccc(-n2c(C)cc(/C=N/Nc3nnc(C)n3N)c2C)cc1	100.2*	10.9	5.1	24.0	15.9	-4.2	-4.2
O=C(Nc1ccc(N2CCOCC2)cc1)c1ccc([N+](=O)[O-])o1	79.4*	10.4	nt	-103.3	nt	nt	25.4*
O=C(Nc1ccc(S(=O)(=O)N2CCOCC2)cc1)c1ccc(=O)[nH]c1	5.6	8.7	1.3	2.1	2.2	nt	nt
c1ccc(CNc2ncnc3c2cnn3Cc2ccccc2)cc1	27.4*	1.0	33.2*	15.2	27.0*	2.4	35.0*
Cn1nnc2cc(C(=O)N3CCN(c4ccccn4)CC3)ccc21	-4.6	-25.6	nt	-34.0	nt	nt	nt
CN(c1ccccc1)S(=O)(=O)c1ccc(NC(=O)c2nc(S(C)(=O)=O)ncc2Cl)cc1	94.7*	23.1	nt	16.3	nt	nt	3.4
CCn1c(=O)c2cc(C(=O)NCCOC)sc2c2ccccc21	9.6	-13.2	nt	-35.2	nt	nt	nt
COc1ccc(Nc2nc(N)c(C(=O)c3ccc(F)cc3)s2)cc1	74.0*	48.4	nt	70.0*	nt	nt	56.9*
Cc1cc(C(=O)N2CCN(C/C=C/c3ccccc3)CC2)cs1	45.3*	1.7	2.7	15.9	0.2	-16.4	-16.0
O=C1/C(=C\c2ccncc2)CCc2ccccc21	nt	nt	nt	-4.7	nt	nt	nt
CCC[C@@H](CN[C@@H](CNC)C(C)C)NCCCCc1ccccc1	43.9*	-6.8	nt	-13.9	nt	nt	66.1*
O=C(Nc1ccc(S(=O)(=O)N2CCOCC2)cc1)c1cc(-c2cc(Cl)ccc2O)n[nH]1	36.0*	42.4	59.5*	33.8	76.6*	nt	4.8
N=C(N)N=Nc1c(O)[nH]c2ccc(Br)cc12	3.5	19.0	5.0	6.2	5.9	-11.4	nt
O=[N+]([O-])c1cc(Br)c(Nc2ccccc2)c([N+](=O)[O-])c1	22.1*	37.4	nt	32.6	nt	nt	0.2
O=C(c1cc(-c2ccccc2Cl)nc2ccc(Br)cc12)N1CCN(c2ccccn2)CC1	45.7*	9.8	nt	23.1	nt	nt	6.0
Cc1cc(OC(=O)c2cccc([N+](=O)[O-])c2)c(C)cc1CN1CCOCC1	-3.2	-11.4	nt	-0.6	nt	nt	nt
CCOc1ccc(C)cc1S(=O)(=O)n1cnc2ccccc21	51.0*	55.8	nt	-9.4	nt	nt	29.1*
CC(=O)NCc1nc2ccccc2n1Cc1ccccc1C	5.8	-41.8	7.4	32.0	-1.5	0.1	nt
Cc1ccc(-c2ocnc2C(=O)Nc2ccccc2NC(=O)c2ccccn2)cc1	27.4*	-19.9	nt	41.4	nt	nt	20.0
CCC[C@H](CN[C@@H](CNC)[C@H](C)CC)NCCc1cc(C(F)(F)F)cc(C(F)(F)F)c1	35.6*	-21.2	nt	124.1*	nt	nt	57.3*
CCOC(=O)N1CCC(NC(=O)CC2C(=O)NCCN2Cc2ccccc2F)CC1 (configuration not stated)	0.4	-21.8	nt	-3.5	nt	nt	nt
CCN(c1ccccc1)S(=O)(=O)c1ccc(Cl)c(NC(=O)COC(=O)c2cc(O)c3ccccc3c2O)c1	31.6*	8.5	-2.6	12.7	-2.8	nt	6.7
CC(C)(C)c1ccc(C(=O)Nc2ccc(Cl)cc2)cc1	5.7	-93.2	-1.5	-109.9	-2.8	-125.6	nt
SMILES	IEC-6 tox	KLF5 inhibitor	BaF3 tox	aSyn 5UTR inh	Ba/F3 V617F tox	APP transl inh	IEC-6 tox confirm
COCCCNC(=O)c1c(N)n(-c2ccc3c(c2)OCO3)c2nc3ccccc3nc12	10.3	-4.2	6.9	10.3	1.2	10.2	nt
CCOC(=O)[C@@H]1[C@H]2COc3ccc(Br)cc3[C@H]2N2C(=O)N(c3cccc(F)c3)C(=O)[C@]12C	-2.2	-5.0	nt	-3.4	nt	nt	nt
COc1cccc(NC(=O)C2C3C=CC4(O3)C2C(=O)N(CCCN2CCCCC2)C4C(=O)NC2CCCCC2)c1 (configuration not stated)	3.6	10.2	nt	-8.0	nt	nt	nt
O=C(c1c[nH]c2ccccc12)C(Cl)c1ccccc1 (configuration not stated)	32.9*	18.0	nt	-10.5	nt	nt	12.7
Cc1ccc2c(CN(C)Cc3ccccc3)cc(=O)oc2c1C	55.2*	-34.0	nt	-80.0	nt	nt	32.9*
Cc1cccc(NC(=S)NC(NC(=O)OCc2ccccc2)C(Cl)(Cl)Cl)c1 (configuration not stated)	-2.7	-20.2	3.2	23.6	0.8	-10.1	nt
O=C(CSCc1ccc([N+](=O)[O-])cc1)N/N=C/c1cccnc1	4.3	-15.3	1.5	6.1	-2.8	-16.6	nt
O=C(CCC1CCCCC1)Nc1ccccc1O	2.6	-59.4	10.8	-162.6	19.2	-61.0	nt
COc1ccc(-n2nc(C#N)c(Cl)cc2=O)cc1	29.1*	-20.3	2.0	nt	8.3	94.9*	19.8
CCc1ccc(NC(=S)N2CCCCCCC2)cc1	4.9	-55.4	0.4	-123.0	0.4	-34.5	nt
CCOc1ccccc1/C=N/Nc1nc2c(N)ncnc2n1[C@H]1O[C@@H](CO)[C@H](O)[C@@H]1O	3.0	1.6	-1.4	17.3	-4.5	nt	nt
O=C(Nc1ccccc1)c1ccc(Nc2c([N+](=O)[O-])cc([N+](=O)[O-])c3ccccc23)cc1	-3.5	-19.6	3.1	20.1	-3.3	-16.6	nt
N/C(Cc1nc(-c2ccc(Cl)cc2)cs1)=N/O	3.8	-11.6	-0.2	-67.3	-3.7	nt	nt
CCOc1ccccc1C1CC(=O)Nc2cc3c(cc21)OCCO3 (configuration not stated)	66.5*	60.5	78.2*	91.9*	80.2*	13.7	53.8*
COc1cc(C2c3cc4c(cc3C(OC3OC5COC(c6cccs6)OC5C(O)C3O)C3COC(=O)C23)OCO4)cc(OC)c1O (configuration not stated)	93.2*	40.6	102.0*	81.7*	98.4*	nt	74.0*
Cc1nn(C)c(Cl)c1CN1CCC(CO)(CC2CCCCO2)CC1 (configuration not stated)	1.8	-11.5	3.8	4.1	-2.9	2.6	nt
O=C(Nc1cccc(Cl)c1)c1ccc2c(c1)SC1=NS(=O)(=O)CCN12	2.2	-7.6	7.2	nt	2.4	-17.8	nt
Cn1c(-c2ccc(F)cc2)cnc1NCc1cccc(F)c1	10.8	-20.1	-2.3	-22.6	-1.5	-15.3	nt
COc1ccc(S(=O)(=O)Nc2cc(Cl)ccc2OC)cc1	68.5*	58.8	71.9*	44.3	81.3*	86.9*	52.6*
COc1ccccc1N1CCN(c2ccnc3cc(Cl)ccc23)CC1	65.2*	42.4	nt	86.6*	nt	nt	53.1*
CCCC[C@@H](CNC)NC[C@H](NCCCCC1CCCCC1)C(C)C	-4.1	-15.6	nt	-13.0	nt	nt	nt
Cc1cc(C)c(C(=O)CSc2nc3ccccc3c(=O)[nH]2)cc1C	71.0*	-54.0	7.4	13.4	-1.8	4.1	51.6*
COc1cc(/C=C/c2nc3ccccc3s2)cc(OC)c1O	1.5	-37.0	-3.7	-69.1	-2.5	-129.1	nt
COc1ccc(N2CCN(C(=O)CN(c3cccc(OC)c3)S(=O)(=O)c3ccccc3)CC2)cc1	-2.7	2.1	nt	12.2	nt	nt	nt
